The results in this text go back to PubChem BioAssay (NCI).

Assay in all cases: NCI-60 one-dose screen, 48 h (100 = growth as untreated, 0 = no growth, -100 = all killed)
One test has as its system T-47D breast. Conditions: 10 µM unless noted.
The subject of another test is BT-549 breast. The conditions noted are these: 10 µM unless noted.
The test system of the next test is MDA-MB-435 melanoma. The conditions noted are these: 10 µM unless noted.
For the next test, the system named is MCF7 breast.
The next test has as its system HCT-116 colon. The conditions noted are these: 10 µM unless noted.
The test system of another test is HCC-2998 colon. Conditions: 10 µM unless noted.
In the next test the test system is KM12 colon. The conditions noted are these: 10 µM unless noted.
The test system of a further test is SW-620 colon. The conditions noted are these: 10 µM unless noted.

The structures appear in SMILES notation. Values joined by “and” are separate entries in the source; they are usually repeats but may differ in a detail not shown here. Equal values may be shown once. About 83,000 compounds went through this panel and 20% of them were active in at least one assay; those are over-represented in the sample as a whole.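 For each line, cells grew in 96-well plates with the test compound present at a single concentration for 48 hours.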 Active and inactive are the calls of the source. How the source made its calls: active means growth percent below 10; inactive means the rest.

`Oc1ccc(Cc2ccccc2Cl)c(O)c1`: the growth in the test on T-47D breast is 83.9% (inactive); in the test with BT-549 breast it was 99.2% (inactive); with MDA-MB-435 melanoma it was 107% (inactive); in the test on MCF7 breast (10 µM unless noted), 119% (inactive); in the test on HCT-116 colon it was 96.6% (inactive).
Consider `O=C1OC(c2ccccc2)=N/C1=C\c1ccccc1`, for which the growth with T-47D breast was 96.4% (inactive); in the test with BT-549 breast, 96.3% (inactive); in the test with MDA-MB-435 melanoma, 109% (inactive); with MCF7 breast (10 µM unless noted) it was 98.4% (inactive); with HCT-116 colon, 102% (inactive); with HCC-2998 colon, 96.6% (inactive). Also, in the test with KM12 colon, the growth was 108% (inactive).
`CN1CNC(=O)NC1`: the growth in the test on T-47D breast was 112% (inactive) and 100% (inactive); in the test on BT-549 breast, 97.8% (inactive) and 112% (inactive); in the test on MDA-MB-435 melanoma, 106% (inactive) and 115% (inactive); in the test with SW-620 colon it was 105% (inactive) and 104% (inactive); with MCF7 breast (10 µM unless noted), 109% (inactive) and 96.4% (inactive); in the test with HCT-116 colon it was 105% (inactive). The growth was 113% (inactive) and 102% (inactive) with HCC-2998 colon; 117% (inactive) and 105% (inactive) in the test with KM12 colon.
On to `CC(=O)OC(C)C(=O)NCC(C)O` (configuration not stated), for which the growth was 96.3% (inactive) in the test on T-47D breast; 111% (inactive) in the test on BT-549 breast; 111% (inactive) with MDA-MB-435 melanoma; 94.3% (inactive) in the test with SW-620 colon; 96.9% (inactive) with MCF7 breast (10 µM unless noted); 95.2% (inactive) in the test with HCT-116 colon. Moreover, the growth in the test with KM12 colon is 102% (inactive).
Take `Cc1ccc(=O)[nH]n1`: the growth in the test on T-47D breast was 109% (inactive) and 95.4% (inactive); in the test with BT-549 breast, 112% (inactive) and 113% (inactive); in the test on MDA-MB-435 melanoma, 113% (inactive); in the test with SW-620 colon, 102% (inactive) and 103% (inactive); in the test with MCF7 breast (10 µM unless noted), 101% (inactive) and 96.2% (inactive); in the test on HCT-116 colon it was 107% (inactive). The growth with KM12 colon is 103% (inactive) and 101% (inactive).
Take `O=[N+]([O-])c1cccc(SSc2cccc([N+](=O)[O-])c2)c1`: the growth was 76.9% (inactive) in the test with T-47D breast; 101% (inactive) in the test on BT-549 breast; 102% (inactive) in the test with MDA-MB-435 melanoma; 93.7% (inactive) in the test on MCF7 breast (10 µM unless noted); 94% (inactive) with HCT-116 colon; 108% (inactive) with HCC-2998 colon. The growth with KM12 colon was 107% (inactive).
Consider `CCCCOc1ccc(Nc2cc(Cl)ccc2C(=O)O)cn1`, for which the growth was 92.6% (inactive) and 92.3% (inactive) in the test with T-47D breast; 101% (inactive) and 100% (inactive) in the test on BT-549 breast; 105% (inactive) and 107% (inactive) in the test with MDA-MB-435 melanoma; 103% (inactive) and 101% (inactive) with SW-620 colon; 99.5% (inactive) and 107% (inactive) in the test with MCF7 breast (10 µM unless noted); 93.7% (inactive) and 92.4% (inactive) in the test with HCT-116 colon. The growth is 95.4% (inactive) in the test with HCC-2998 colon; 118% (inactive) and 103% (inactive) with KM12 colon.
`CC1CCC2(C(=O)O)CCC3(C)C(=CCC4C5(C)CCC(O)C(C)(C)C5CCC43C)C2C1C` (configuration not stated): the growth in the test on T-47D breast was 49% (inactive) and 77.2% (inactive); with BT-549 breast it was 263% (inactive) and 102% (inactive); in the test on MDA-MB-435 melanoma it was 59.8% (inactive) and 103% (inactive); in the test with MCF7 breast (10 µM), 84.3% (inactive) and 93.3% (inactive); in the test on MCF7 breast (100 µM), -56.5% (active) and -70% (active); in the test with HCT-116 colon, 6.37% (active) and 85.7% (inactive). Further, the growth in the test on KM12 colon is 59.6% (inactive) and 85.7% (inactive).
Turning to `C#CCOC(=O)Nc1ccccc1`, the growth was 109% (inactive) in the test on T-47D breast; 106% (inactive) in the test with BT-549 breast; 98.8% (inactive) with MDA-MB-435 melanoma; 87.4% (inactive) in the test on MCF7 breast (10 µM unless noted); 105% (inactive) in the test on HCT-116 colon; 100% (inactive) in the test on HCC-2998 colon. Moreover, the growth with KM12 colon is 110% (inactive).
For `COc1ccc(Nc2ccc3ccccc3c2)cc1`, the growth in the test with T-47D breast is 65.6% (inactive); in the test with BT-549 breast, 94.7% (inactive); with MDA-MB-435 melanoma it was 22.1% (inactive); in the test on SW-620 colon, 72.1% (inactive); with MCF7 breast (10 µM unless noted), 58.1% (inactive); in the test on HCT-116 colon, 79% (inactive). The growth with KM12 colon is 46.7% (inactive).
As to `CC(C)NC(=O)N/C=C(\C#N)C(N)=O`, the growth in the test with T-47D breast is 101% (inactive); in the test on BT-549 breast, 92.1% (inactive); with MDA-MB-435 melanoma, 92.6% (inactive); in the test with SW-620 colon, 93.4% (inactive); in the test with MCF7 breast (10 µM unless noted) it was 102% (inactive); with HCT-116 colon, 90.9% (inactive). Also, the growth was 97.5% (inactive) with HCC-2998 colon and 92.7% (inactive) with KM12 colon.
Regarding `CCN(CCNS(C)(=O)=O)c1ccc(N)c(C)c1`, the growth with T-47D breast is 1.47% (active) and 56.8% (inactive); in the test with BT-549 breast, 73.8% (inactive) and 102% (inactive); in the test on MDA-MB-435 melanoma it was 28.9% (inactive) and 76.5% (inactive); in the test with SW-620 colon, 21.6% (inactive) and -27.2% (active); with MCF7 breast (10 µM unless noted), 20.6% (inactive) and 72.8% (inactive); in the test on HCT-116 colon, -52.9% (active) and 43.1% (inactive). Further, the growth in the test on HCC-2998 colon was 103% (inactive) and 102% (inactive); in the test with KM12 colon it was 103% (inactive).
As to `COc1ccc2cc1Oc1ccc(cc1)C[C@H]1c3cc(c(OC)cc3CCN1C)Oc1c(OC)c(OC)cc3c1[C@H](C2)N(C)CC3`, the growth with T-47D breast is 93.1% (inactive); in the test on BT-549 breast it was 28.5% (inactive); in the test with MDA-MB-435 melanoma, 24.7% (inactive); in the test on SW-620 colon, 40.1% (inactive); in the test on MCF7 breast (10 µM), 52.7% (inactive); with MCF7 breast (100 µM), 98.3% (inactive) and 67.5% (inactive). The growth in the test on HCT-116 colon is 14% (inactive); in the test on HCC-2998 colon, 0.135% (active); in the test on KM12 colon, 15.6% (inactive).
`CCCCCCCCCCCCCCCc1ccc(N)c(OC2OC(CO)C(O)C(O)C2O)c1` (configuration not stated): the growth in the test on T-47D breast was 104% (inactive); in the test with BT-549 breast it was 54.8% (inactive); in the test on MDA-MB-435 melanoma, 99.6% (inactive); in the test with SW-620 colon, 98.2% (inactive); with MCF7 breast (10 µM unless noted), 93.7% (inactive); with HCT-116 colon, 87.7% (inactive). Further, the growth in the test on KM12 colon was 100% (inactive).
